The values below come from PubChem BioAssay AID2284366 (EPA ToxCast).

In general, AC50 refers to the concentration giving half of the maximal activity seen.

SMILES strings stand for the structures. Results filed as inconclusive are left out. Calls of active or inactive are those of the source. How the source made its calls: active means hit-call score of the fitted dose curve at least 0.9, where 1 is the maximum; inconclusive means response in the unintended direction; inactive means score below 0.9.

The assay concerns zebrafish Peroxisome Proliferator-activated Receptor gamma (PPARg), gene 557037. As to the kind of experiment: ATG_zfPPARg_EcoTox2: Attagene TRANS-FACTORIAL EcoTox-2 HepG2 Assay for zebrafish Peroxisome Proliferator-activated Receptor gamma (PPARg). The protocol:
ATG_EcoTox2 is a cell-based, multiplexed assay created by modifying the existing Attagene TRANS-FACTORIAL system to include a panel of nuclear receptors from some or all the following species: human (Homo sapiens), african clawed frog (Xenopus laevis), rainbow trout (Oncorhynchus mykiss), japanese medaka (Oryzias latipes), and zebrafish (Danio rerio). The ECOTOX2-FACTORIAL format uses HepG2, a human liver cell line, with measurements taken at 24 hours after chemical dosing in a 24-well plate. ATG_zfPPARg_EcoTox2 is one of 29 assay components calculated in the ATG_EcoTox2 assay. It is designed to make measurements of mRNA induction, a form of inducible reporter, as detected with fluorescence intensity signals by Reverse transcription polymerase chain reaction (RT-PCR) and Capillary electrophoresis technology.The assay endpoint ATG_zfPPARg_EcoTox2 was analyzed in the positive analysis fitting direction relative to DMSO as the negative control and baseline of activity. Using a type of inducible reporter, measures of mRNA for gain-of-signal activity can be used to understand the reporter gene at the transcription factor-level as they relate to the gene PPARg. Furthermore, this assay endpoint can be referred to as a primary readout, because this assay has produced multiple assay endpoints where this one serves a reporter gene function. To generalize the intended target to other relatable targets, this assay endpoint is annotated to the nuclear receptor intended target family, where the subfamily is non-steroidal.
Human liver HepG2 cells are transiently transfected with multiple reporter transcription units (MRTUs) in 6-well plates using FuGene 6 reagent (Roche; 3 ml FuGene/1 mg DNA). The MRTU constructs are regulated by a cis-regulating element (promoter). Each RTU expresses a GAL4-UAS that regulates the transcription of a nearby target reporter gene sequence. A major difference between the CIS and TRANS system is that in CIS activities of endogenous TFs are measured, whereas the TRANS assay evaluates changes in activities of exogenous, chimeric NR-Gal4 proteins. […] At the end of 24 hour incubation, total RNA was isolated using TriZol reagent (Invitrogen). The isolated RNA is then reverse-transcribed using oligo(dT) primer and Mo-MLV reverse transcriptase (Invitrogen) with DNAse I (Ambion) treatment for 30 min. The one-tenth of the produced cDNA was amplified by PCR using Taq DNA polymerase (Invitrogen) and two reporter sequence-specific primers. The PCR products were fluorescently labeled by primer extension with 6-arboxyfluorescein (6-FAM) 5'-labeled reporter sequence-specific primer (2 min at 95 C, 20 s at 68 C and 10 min at 72 C) and these products were digested with 5U of HpaI (New England Biolabs) for 2h at 37 C. The fragments were purified using Qiaquick PCR columns (Qiagen), analyzed on an ABI 3130xL genetic analyzer (Applied Biosystems) with peak positions identified by using a set of X-rhodamine (ROX)-labeled MapMarker1000 molecular weight standards (BioVentures). The raw capillary electrophoresis data was processed using Attagraph software (Attagene).
Take `CC(C)OC(=O)C(C)(C)Oc1ccc(C(=O)c2ccc(Cl)cc2)cc1`: the compound was classed as inactive. `C=C(c1ccc(C(=O)O)cc1)c1cc2c(cc1C)C(C)(C)CCC2(C)C`: the AC50 was 2.23 µM (active).

Consider `CC(C)(Oc1ccc(Cl)cc1)C(=O)O`, for which the compound was called inactive. The same measure, in the same setting: under `CN(CCOc1ccc(CC2SC(=O)NC2=O)cc1)c1ccccn1` (stereo not given) stands “inactive”.

As to `Cc1ccc(C)c(OCCCC(C)(C)C(=O)O)c1`, the outcome was inactive. As for `Cc1nc(-c2ccc(C(F)(F)F)cc2)sc1C(=O)NCc1ccc(OC(C)(C)C(=O)O)cc1`, the AC50 was 21.3 µM (active). `Cc1cccc(Nc2cc(Cl)nc(SCC(=O)O)n2)c1C`: the compound was called inactive. On the same count and under the same terms, then `Cc1c(C)c2c(c(C)c1O)CCC(C)(COc1ccc(CC3SC(=O)NC3=O)cc1)O2` (stereo not given), with “inactive”; and `C[C@]12C=CC(=O)C=C1CC[C@@H]1[C@@H]2C(=O)C[C@@]2(C)[C@H]1CC[C@]2(O)C(=O)CO`, with “inactive”. Regarding `C[C@@H]1C[C@H]2[C@@H]3CCC4=CC(=O)C=C[C@]4(C)[C@@]3(F)[C@@H](O)C[C@]2(C)[C@@]1(O)C(=O)COP(=O)(O)O`, the compound was called inactive.
